From PubChem BioAssay (NCI)
Compounds without any hit were thinned out: in the full panel of roughly 83,000, 20% have a hit.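 Treatment: one concentration, 48 hours, 96-well format. Scoring: percent growth, with anything below 10 considered active.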 Activity calls are given as the source filed them.

Key:
Experiment in all cases: NCI-60 one-dose screen, 48 h (100 = growth as untreated, 0 = no growth, -100 = all killed)
Settings in all cases: 10 µM unless noted
EKVX NSCLC = system: EKVX NSCLC
SN12C renal = system: SN12C renal
UO-31 renal = system: UO-31 renal
TK-10 renal = system: TK-10 renal
ACHN renal = system: ACHN renal
A498 renal = system: A498 renal
CCRF-CEM leukemia = system: CCRF-CEM leukemia
MOLT-4 leukemia = system: MOLT-4 leukemia
CAKI-1 renal = system: CAKI-1 renal

Measured: growth

CCCc1n(Cc2ccc3ccccc3c2)cc[n+]1Cc1ccc2ccccc2c1
inactive: EKVX NSCLC 21.1% | UO-31 renal 34.8% | ACHN renal 42.3% | CCRF-CEM leukemia 11.8%
active: SN12C renal -3.87% | TK-10 renal -8.58% | A498 renal -3.35% | MOLT-4 leukemia -5.48%

COc1ccc(C(=O)/C=C/c2ccc(C)cc2)cc1OC
inactive: EKVX NSCLC 93% | SN12C renal 75.7% | TK-10 renal 114% | ACHN renal 86.2% | CCRF-CEM leukemia 23.4% | MOLT-4 leukemia 52.1%
active: UO-31 renal -12%

COc1ccc(C2=NN(C=O)C(c3cccc(Nc4ccnc5cc(Cl)ccc45)c3)C2)cc1 (stereo unspecified)
inactive: EKVX NSCLC 36.1% | SN12C renal 36.1% | UO-31 renal 31.2% | TK-10 renal 37.1% | ACHN renal 35.9% | A498 renal 27.4% | CCRF-CEM leukemia 17.1%
active: MOLT-4 leukemia 9.88%

COc1ccc(Oc2ccccc2NC(=O)CNC(=O)c2cccc3ccccc23)cc1
inactive: EKVX NSCLC 46.3% [5 µM] | SN12C renal 46.7% [5 µM] | UO-31 renal 42.4% [5 µM] | TK-10 renal 47.6% [5 µM] | ACHN renal 40.3% [5 µM] | CCRF-CEM leukemia 15.5% [5 µM] | MOLT-4 leukemia 17.1% [5 µM]
active: A498 renal 7% [5 µM]

OCCCc1n(Cc2ccc3ccccc3c2)c2ccccc2[n+]1Cc1ccc2ccccc2c1
active: SN12C renal 8.7%
inactive: EKVX NSCLC 47.6% | UO-31 renal 76.4% | TK-10 renal 37.5% | ACHN renal 81.6% | A498 renal 46% | CCRF-CEM leukemia 30.8% | MOLT-4 leukemia 19.7%

COc1cc(C(=O)/C=C/c2cccc(Nc3ccnc4cc(Cl)ccc34)c2)cc(OC)c1OC
inactive: EKVX NSCLC 16.8% | A498 renal 78.6%
active: SN12C renal -1.72% | UO-31 renal -87.9% | TK-10 renal -39.5% | ACHN renal -68.7% | CCRF-CEM leukemia 2.7% | MOLT-4 leukemia -6.64%

O=C(/C=C/c1cccc(Nc2ccnc3cc(Cl)ccc23)c1)c1ccc(Cl)cc1
inactive: EKVX NSCLC 60.3% | SN12C renal 37.6% | UO-31 renal 30.1% | TK-10 renal 49% | ACHN renal 51.1% | A498 renal 44.1% | CCRF-CEM leukemia 24.4% | MOLT-4 leukemia 24.1%

Cc1cc(C)c2c(N)c3cccc(C)c3nc2n1
active: EKVX NSCLC 3.6% | SN12C renal 6.82% | UO-31 renal -84.5% | TK-10 renal -1.3% | ACHN renal 5.96% | A498 renal -57.2% | CCRF-CEM leukemia 1.26% | MOLT-4 leukemia -10.5%

O=CN1N=C(c2ccc(Cl)cc2)CC1c1cccc(Nc2ccnc3cc(Cl)ccc23)c1 (stereo unspecified)
inactive: EKVX NSCLC 30.3% | SN12C renal 34.5% | UO-31 renal 19.5% | TK-10 renal 23% | ACHN renal 31.5% | CCRF-CEM leukemia 13.6%
active: A498 renal 9.76% | MOLT-4 leukemia 4.5%

COc1c(O)cc2c(c1CC=C(C)C)OC(=O)c1c(cc(O)c(CC=C(C)C)c1O)O2
inactive: EKVX NSCLC 78.5% | SN12C renal 10.4% | UO-31 renal 45.1% | TK-10 renal 42% | ACHN renal 30.2% | CAKI-1 renal 50.6% | A498 renal 116% | CCRF-CEM leukemia 32.2% | MOLT-4 leukemia 20.6%

COc1ccc(C2=NN(C(N)=S)C(c3ccc4c(c3)OCO4)C2)cc1 (stereo unspecified)
inactive: EKVX NSCLC 29.1% | SN12C renal 31% | TK-10 renal 50.2% | ACHN renal 22% | A498 renal 49.2% | MOLT-4 leukemia 13.8%
active: UO-31 renal -7.08% | CAKI-1 renal 6.32% | CCRF-CEM leukemia 5.49%

Cc1cc2c(cc1C)[n+](Cc1ccc3ccccc3c1)cn2Cc1ccc2ccccc2c1
active: EKVX NSCLC -64.3% | SN12C renal -87.2% | UO-31 renal -57.1% | TK-10 renal -87.7% | ACHN renal -63.9% | A498 renal -68% | CCRF-CEM leukemia -35.1% | MOLT-4 leukemia -64.1%

O=C(CNC(=O)c1cccc2ccccc12)Nc1ccccc1Cc1ccccc1
inactive: EKVX NSCLC 54.9% [5 µM] | SN12C renal 56.3% [5 µM] | UO-31 renal 60.7% [5 µM] | TK-10 renal 49.6% [5 µM] | ACHN renal 56.9% [5 µM] | A498 renal 38.2% [5 µM] | CCRF-CEM leukemia 20.4% [5 µM] | MOLT-4 leukemia 19.2% [5 µM]

O=C(CN1CCN(c2ccc(Cl)cc2)CC1)N1CCN(c2nnc(-c3ccc(Cl)cc3)c(-c3ccc(Cl)cc3)n2)CC1
inactive: EKVX NSCLC 71.2% | SN12C renal 75.5% | UO-31 renal 37.9% | TK-10 renal 102% | ACHN renal 68.5% | CAKI-1 renal 168% | A498 renal 56.9% | CCRF-CEM leukemia 10.4%
active: MOLT-4 leukemia -40.9%

Cc1sc2nc3c4ccccc4c(NCCCN(C)C)nn3c(=O)c2c1C
inactive: EKVX NSCLC 75.9% | SN12C renal 53.4% | TK-10 renal 78% | ACHN renal 53.5% | CAKI-1 renal 84.4%
active: UO-31 renal -91.9% | CCRF-CEM leukemia -27.9% | MOLT-4 leukemia -44.9%

COc1cc(C2=NN(C=O)C(c3cccc(Nc4ccnc5cc(Cl)ccc45)c3)C2)cc(OC)c1OC (stereo unspecified)
inactive: EKVX NSCLC 79.3% | SN12C renal 77.2% | UO-31 renal 68.7% | TK-10 renal 87.9% | ACHN renal 86.2% | A498 renal 62.5% | CCRF-CEM leukemia 53.9% | MOLT-4 leukemia 27.9%

COc1cc(C2CC(C3C(=O)N(C)C(=O)N(C)C3=O)=NN2c2cc(Cl)cc(Cl)c2)cc(OC)c1OC (stereo unspecified)
inactive: EKVX NSCLC 93.8% | SN12C renal 93.6% | UO-31 renal 83.2% | TK-10 renal 94.1% | ACHN renal 96.3% | A498 renal 88.5% | CCRF-CEM leukemia 88.3% | MOLT-4 leukemia 88.9%

Clc1ccc(C2=NN(c3ccc(Cl)cc3)C(c3cccc(Nc4ccnc5cc(Cl)ccc45)c3)C2)cc1 (stereo unspecified)
inactive: EKVX NSCLC 74.3% | SN12C renal 77.7% | UO-31 renal 50.7% | TK-10 renal 95.2% | ACHN renal 88.7% | A498 renal 89.3% | CCRF-CEM leukemia 88.5% | MOLT-4 leukemia 56.7%

CC(=O)N1N=C(c2ccc(Cl)cc2)CC1c1c(C)nn(-c2ccccc2)c1N(C)Cc1ccccc1 (stereo unspecified)
inactive: EKVX NSCLC 76.4% | SN12C renal 63.2% | UO-31 renal 50.2% | TK-10 renal 88.5% | ACHN renal 90.9% | A498 renal 71.6% | CCRF-CEM leukemia 73% | MOLT-4 leukemia 44.4%

Cc1n(Cc2ccc3ccccc3c2)cc[n+]1Cc1ccc2ccccc2c1
inactive: EKVX NSCLC 47% | UO-31 renal 81.5% | TK-10 renal 23.5% | ACHN renal 80.1% | A498 renal 31.2% | CCRF-CEM leukemia 24.1% | MOLT-4 leukemia 11.3%
active: SN12C renal 2.52%

N[C@H](CS)C(=O)O
inactive: EKVX NSCLC 97.7% | SN12C renal 107% | UO-31 renal 92.4% | TK-10 renal 97.3% | ACHN renal 102% | CAKI-1 renal 70.4% | A498 renal 117% | CCRF-CEM leukemia 90.8% | MOLT-4 leukemia 104%

OC(c1cc(-c2cccc(Cl)c2)nc2ccccc12)C1CCCCN1 (stereo unspecified)
active: SN12C renal -5.08% | UO-31 renal -44.8% | TK-10 renal -63.2% | ACHN renal -0.726% | CAKI-1 renal -36.5% | CCRF-CEM leukemia -8.29% | MOLT-4 leukemia -30.6%
inactive: EKVX NSCLC 47.3% | A498 renal 56.3%

O=c1[nH]c(N2CCC(Cc3ccccc3)CC2)nc2sc3c(c12)CCCC3
inactive: EKVX NSCLC 99.5% | SN12C renal 103% | UO-31 renal 102% | TK-10 renal 99% | ACHN renal 104% | A498 renal 102% | CCRF-CEM leukemia 91.6% | MOLT-4 leukemia 100%

CC1(C)CC2(C)CC(=O)C1C(C(=O)O)C2C(=O)O (stereo unspecified)
inactive: EKVX NSCLC 121% | SN12C renal 105% | UO-31 renal 98% | ACHN renal 97.2% | CAKI-1 renal 114% | A498 renal 111% | CCRF-CEM leukemia 99.4% | MOLT-4 leukemia 94.3%

CCCn1c(N)c(C(=O)CNc2ccc(I)cc2)c(=O)[nH]c1=O
inactive: EKVX NSCLC 77.9% | SN12C renal 44.6% | UO-31 renal 30.1% | ACHN renal 50.7% | CAKI-1 renal 58.3% | A498 renal 49.2% | CCRF-CEM leukemia 55.9% | MOLT-4 leukemia 29.2%

Cc1sc2nc(NCc3ccccc3)[nH]c(=O)c2c1C
inactive: EKVX NSCLC 70.3% | SN12C renal 68.5% | UO-31 renal 74.6% | TK-10 renal 67% | ACHN renal 84% | CCRF-CEM leukemia 58.9% | MOLT-4 leukemia 44%

O=C1c2cc3c(cc2-c2c1c1ccc(Cl)cc1c(=O)n2CCCNCCO)OCO3
active: EKVX NSCLC -65.3% | SN12C renal -66.6% | UO-31 renal -81.7% | ACHN renal -87.5% | CAKI-1 renal -80% | A498 renal -94.4% | CCRF-CEM leukemia -24.9% | MOLT-4 leukemia -34.5%

c1ccc(-c2n(Cc3ccc4ccccc4c3)cc[n+]2Cc2ccc3ccccc3c2)cc1
inactive: ACHN renal 13.3%
active: EKVX NSCLC 3.5% | SN12C renal -34.7% | UO-31 renal -16.6% | TK-10 renal -69.8% | CCRF-CEM leukemia 6.85% | MOLT-4 leukemia -24.9%

O=C(Nc1ccccc1)P(=O)(O)c1ccccc1
inactive: EKVX NSCLC 113% | SN12C renal 92.1% | UO-31 renal 76.9% | ACHN renal 93.9% | CAKI-1 renal 117% | CCRF-CEM leukemia 120% | MOLT-4 leukemia 95%

CN(C)CCCNc1nn2c(=O)c3ccccc3nc2c2ccccc12
active: MOLT-4 leukemia -19.6%
inactive: EKVX NSCLC 53.5% | SN12C renal 58.3% | TK-10 renal 75.3% | ACHN renal 29.9% | CAKI-1 renal 20.8% | A498 renal 92% | CCRF-CEM leukemia 30.3%
